Source: PubChem
GLS inh: qHTS for Inhibitors of Glutaminase (GLS); Glutaminase kidney isoform, mitochondrial (Homo sapiens), O94925; GLS enzymatic activity, qHTS titration; Potency, µM (series often up to 45.5 µM), inactives show at the highest dose activity change, negative = inhibition, actives largely listed as inhibitors; 410,000 tested, 0.21% active; note: % is set by controls: 0 for no effect and ±100 for the full control effect
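Compounds were pin-transferred onto hKGA, after which L-glutamine (1 mM solution) and a detection mix of glutamate oxidase, HRP and Amplex Red were added. Initial and 30 min RT fluorescence reads were collected.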
BAZ2B inh: qHTS Assay for Inhibitors of BAZ2B. AlphaScreen BAZ2B-H3K14Ac peptide displacement. Potency, µM (series often up to 114 µM), for inactives: top-dose activity change, negative = inhibition, actives largely listed as inhibitors. Bromodomain adjacent to zinc finger domain protein 2B (Homo sapiens), Q9UIF8. 360,000 tested, 4.4% active; note: % is set by controls: 0 for no effect and ±100 for the full control effect; nearly all actives have a fitted effect of over 60% in size
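AlphaScreen displacement of biotin-H3(5-23)K14Ac peptide (50 nM final) from BAZ2B (50 nM final) in PBS pH 7.4, 0.01% Tween-20; complex preformed 30 min RT, then compounds (top 110 uM) 30 min RT, beads 20 min dark.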
HP1b binding inh: HTS for Inhibitors of HP1-beta Chromodomain Interactions with Methylated Histone Tails | Chromobox protein homolog 1 (Homo sapiens), P83916 | 390,000 tested, 0.56% active | AID 540317, 2011 | AlphaScreen HP1-beta / biotin-H3K9me3 peptide binding | Potency, µM (highest dose often 114 µM), for the others: top-dose activity change, negative = inhibition, hits mostly inhibitors; note: nearly all actives have a fitted effect of over 70% in size
Target sequence (P83916 whole entry, looked up): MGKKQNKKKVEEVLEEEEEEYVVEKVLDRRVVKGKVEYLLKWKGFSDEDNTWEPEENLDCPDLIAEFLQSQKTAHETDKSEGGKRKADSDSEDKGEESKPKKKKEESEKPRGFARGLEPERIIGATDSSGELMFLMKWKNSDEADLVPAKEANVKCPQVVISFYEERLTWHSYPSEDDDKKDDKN
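AlphaScreen: HP1-beta (50 nM) preformed 30 min with biotin-H3(1-18)K9me3 peptide (50 nM) in PBS pH 7.4, 0.01% Tween-20. Compound added for 30 min at RT, then streptavidin donor/nickel chelate acceptor beads (10 ug/mL) for 30 min.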
G9a block: qHTS Assay for Inhibitors of Histone Lysine Methyltransferase G9a | Histone-lysine N-methyltransferase EHMT2 (Homo sapiens), Q96KQ7 | G9a H3K9 monomethylation, AlphaScreen, 2 h | Potency, µM (titrated, usually from 102 µM), inactives show at the highest dose activity, negative = inhibition, most hits filed as inhibitors | 350,000 tested, 8.8% active | AID 504332, 2011; note: % is set by controls: 0 for no effect and ±100 for the full control effect; nearly all actives have a fitted effect of over 75% in size
Target sequence (Q96KQ7 913-1193 limits assumed): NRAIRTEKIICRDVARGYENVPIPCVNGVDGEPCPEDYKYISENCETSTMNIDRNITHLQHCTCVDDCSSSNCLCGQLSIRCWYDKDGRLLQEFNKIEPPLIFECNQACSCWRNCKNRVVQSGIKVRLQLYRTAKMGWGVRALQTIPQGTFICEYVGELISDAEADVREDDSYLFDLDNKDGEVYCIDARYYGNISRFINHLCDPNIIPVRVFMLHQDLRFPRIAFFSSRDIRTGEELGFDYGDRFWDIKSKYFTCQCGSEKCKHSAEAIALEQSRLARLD
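G9a (20 nM) was preincubated 15 min with compound, then reacted 2 h at room temperature with 500 nM biotin-H3K9 peptide and 20 µM SAM. Monomethyl-H3K9 detected by AlphaScreen using anti-H3K9me1 antibody.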
JMJD2A Tudor inh: qHTS Assay for Inhibitors of JMJD2A-Tudor Domain; Lysine-specific demethylase 4A (Homo sapiens), O75164; AlphaScreen JMJD2A-Tudor / H3K4me3 peptide binding; Potency, µM (highest dose often 114 µM), for the others: at the highest dose activity change, negative = inhibition, actives largely listed as inhibitors; 390,000 tested, 4.4% active; AID 504339, 2011; note: % is set by controls: 0 for no effect and ±100 for the full control effect; nearly all actives have a fitted effect of over 50% in size
Active calls of the source: *; ? = inconclusive; . = not tested or not shown; [ ] = dose if it differs, or a comment. A selection: hits, their analogues and other compounds. The true share with any hit is near 10%. Calls come from the whole dose curve; as a rule, active = well fitted curve in the direction sought with a large enough effect; inconclusive = small, poorly fitted or top-dose-only effect, or another doubt; inactive = no such curve, though single readings can be large; an effect the other way counts as inactive or inconclusive. Potency is the fitted concentration of half-maximal effect.

SMILES	GLS inh	BAZ2B inh	HP1b binding inh	G9a block	JMJD2A Tudor inh
CC(=O)c1ccc2c(c1)N(CCCN1CCC(CCO)CC1)c1ccccc1S2	20%	4%	-4%	-10%[59 µM]	-35%
COC(=O)c1ccc(-c2ccc(/C=N/N3C(=O)C4C5C=CC(C6CC56)C4C3=O)o2)cc1 (configuration not stated)	10%	56µM*	-1%	7.9µM*	?
Cc1cc(-c2ccco2)c(C#N)c2nc3ccccc3n12	-20%	-27%	49%	13µM*	-6%[57.1 µM]
O=C1NC(CCO)C(=O)NC1CCO (configuration not stated)	-14%	.	22%	.	3%
CCN1CCn2c3c(c4cccc(C)c42)CCCC31 (configuration not stated)	6%	?	-7%	71µM*	?
COc1ccc(NC(=O)CN2C(=O)NC3(CCCC3)C2=O)cc1S(=O)(=O)N1CCCCC1	-1%	6%	20%	8%[59 µM]	-13%
CCN(CC)CCCCNc1ncc2cc(-c3cc(OC)cc(OC)c3)c(NC(=O)NC(C)(C)C)nc2n1	8%	7%	24%	0%[12.7 µM]	-9%
C=CCn1c(SCC(=O)NC2CCCCC2)nnc1-c1ccccn1	-5%	79µM*	32%	10%	-8%
CC(C)c1ccc(CN(C)CC(O)c2ccccc2)cc1 (configuration not stated)	-1%	89µM*	15%	?	-17%
Cc1ccccc1CN1CCN(CC(=O)NCc2ccccc2Cl)C1=O	-8%	-7%	-13%	-5%[59 µM]	-18%
COc1ccc(CNC(=O)c2cc(-c3cccs3)nc3ccccc23)c(OC)c1	-2%	2%	29%	-35%[59 µM]	-8%
CN(C)[C@@H]1C(=O)C(C(N)=O)=C(O)[C@]2(O)C(=O)C3=C(O)c4c(O)ccc(Cl)c4[C@H](O)[C@H]3C[C@@H]12	-9%	.	.	?	.
Cc1ccccc1C(=O)Nc1cccc(-c2nc3cccnc3s2)c1	-11%	?	11%	-60%[59 µM]	100µM*
O=C(CN1C(=O)NC2(CCCC2)C1=O)Nc1ccccc1	15%	2%	-7%	10%	-15%
COCCn1c(SCc2nc3ccccc3c(=O)[nH]2)nc2ccccc2c1=O	0%	1%	20%	5%	-15%
CCOc1ccc(NC(=O)CSC2=Nc3ccccc3C3=NC(CC(=O)NCc4ccco4)C(=O)N23)cc1 (configuration not stated)	-11%	-21%	16%	-21%[59 µM]	-20%
CC(=O)Nc1ccc(NC(=O)C(C)OC(=O)c2ccc3[nH]c(C)c(C)c3c2)cc1 (configuration not stated)	16%	-3%	-7%	50µM*	?
COc1cccc(C2=CC(=O)CC(c3ccco3)C2)c1 (configuration not stated)	3%	.	-3%	.	-35%
COc1cc(C(=O)N(Cc2ccc(N(C)C)cc2)CC2CCCO2)cc(OC)c1OC (configuration not stated)	13%	79µM*	5%	?	-30%
Cc1ccc(C(=O)CSc2nnc(-c3cccs3)n2C)o1	2%	9%	38%	50µM*	-1%
CC(=O)N=Cc1c(C)c(C#N)c(=O)n(C)c1O	12%	-31%	34%	45µM*	-15%
COc1ccc2c(c1)-c1nc(NC(=O)c3ccc(C)cc3)sc1CC2	3%	0%	34%	-32%[59 µM]	-21%
COC(=O)c1ccccc1NC(=O)C1=CC(c2cccs2)=NS(=O)(=O)N1C	-2%	-24%	6%	5%	-23%
Cn1cnc([N+](=O)[O-])c1Nc1ccc(O)cc1	13%	-17%	12%	25µM*	-14%
CC(=O)Nc1ccc(S(=O)(=O)Nc2cc(C)cn(Cc3ccccc3)c2=O)cc1	-5%	-3%	27%	14%[59 µM]	25µM*
SMILES	GLS inh	BAZ2B inh	HP1b binding inh	G9a block	JMJD2A Tudor inh
CN(C)CCCNc1oc(/C=C/c2ccc(F)cc2)nc1C#N	11%	-9%	43%	-28%[59 µM]	6%
CCS(=O)(=O)Nc1c(C(=O)O)[nH]c2ccccc12	-20%	-31%	-6%	50µM*	89µM*
Cc1cc(C)cc(NC(=O)[C@H](NC(=O)[C@@H]2Cc3ccccc3CN2)c2ccccc2)c1	-2%	-26%	15%	79µM*	-15%
COC(=O)[C@]1(Cc2ccccc2)N[C@H](CN(C)C(=O)c2ccc(F)cc2)[C@@H]2C(=O)N(C)C(=O)[C@@H]21	2%	.	34%	.	4%
CCOC(=O)C1=CCN(S(C)(=O)=O)C1c1ccc(C)cc1 (configuration not stated)	-3%	.	.	.	.
COc1cc(C(=O)NCc2nnc(SCC(=O)Nc3cc(C)on3)o2)cc(OC)c1OC	-3%	.	27%	1%	-5%
O=C1c2ccccc2C(=O)N1N=Cc1ccc2c(c1)OCO2	-1%	.	.	.	.
O=C(O)c1ccc(Br)cn1	0%	22µM*	5%	22µM*	5.6µM*
CC(C)NC(=O)[C@H]1N2C(=O)c3ccccc3C2SC1(C)C (some centres not stated)	-11%	2%	19%	47%	-4%
O=C(COC(=O)c1ccc(C(F)(F)F)cc1)Nc1cccc(S(=O)(=O)N2CCCCC2)c1	0%	-6%	25%	10µM*	-21%
COc1cccc(CNCCc2c[nH]c3ccccc23)c1OCc1ccc(F)cc1	30%	-31%	-30%	10%[2.33 µM]	?
COc1cc(C(=O)Nc2ccc(NC(=O)C(C)C)nc2)cc(OC)c1OC	-1%	79µM*	26%	?	-22%
O=C1NC(c2ccc(-c3ccccc3[N+](=O)[O-])o2)C(C(=O)c2ccc(F)cc2)C(O)(C(F)(F)F)N1 (configuration not stated)	-6%	?	-15%	?	-35%
CCCCCNC(=O)C(=O)C1C(=O)Nc2ccccc21 (configuration not stated)	4%	79µM*	51%	.	?
c1ccc(CSc2ccc(-c3ccco3)nn2)cc1	-6%	-4%	30%	25µM*	-8%
CCOc1ccc(C2C(C(=O)c3ccc(C)o3)=C(O)C(=O)N2c2cc(C)on2)cc1OC (configuration not stated)	9%	-26%[57.1 µM]	11%	50µM*	-34%
